Screens as filed in PubChem.
The list is not random: actives were taken first. Their share in the collection is about 3.2%.
LmPK inh = qHTS Assay for Inhibitors of Leishmania Mexicana Pyruvate Kinase (LmPK); actives 0.37% (n = 290,000); Potency, µM (highest dose often 57.5 µM), for the others: at the highest dose activity change, negative = inhibition, most hits filed as inhibitors; Q27686; purified LmPK, Kinase-Glo ATP luminescence, 1 h; AID 1721, 2009
Target sequence (Q27686 whole entry, looked up): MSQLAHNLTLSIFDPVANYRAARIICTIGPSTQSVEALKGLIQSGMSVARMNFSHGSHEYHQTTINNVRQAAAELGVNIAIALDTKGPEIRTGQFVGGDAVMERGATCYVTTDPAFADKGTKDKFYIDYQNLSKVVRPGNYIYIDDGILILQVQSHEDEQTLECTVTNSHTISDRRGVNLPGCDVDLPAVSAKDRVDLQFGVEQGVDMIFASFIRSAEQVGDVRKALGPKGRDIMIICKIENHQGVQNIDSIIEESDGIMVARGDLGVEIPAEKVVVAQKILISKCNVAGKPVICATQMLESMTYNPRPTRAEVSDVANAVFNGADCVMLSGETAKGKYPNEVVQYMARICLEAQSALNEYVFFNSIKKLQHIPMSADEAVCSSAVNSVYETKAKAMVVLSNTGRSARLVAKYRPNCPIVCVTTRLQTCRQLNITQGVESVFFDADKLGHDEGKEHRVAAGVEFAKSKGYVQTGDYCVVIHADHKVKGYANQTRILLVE
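Screened at intermediate enzyme activity to detect both inhibitors and activators: LmPK at 0.1 nM, with a 0.5 nM enzyme column as activation reference. PEP 0.5 mM, ADP 0.1 mM; ATP detected by luminescence after 1 h.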
Sm TGR block = qHTS Assay for the Inhibitors of Schistosoma Mansoni Peroxiredoxins; Schistosoma mansoni thioredoxin glutathione reductase (TGR), Q962Y6; purified TGR, DTNB reduction, TNB absorbance 405 nm; Potency, µM (titrated, usually from 114 µM), for inactives: at the highest dose activity change, negative = inhibition, most hits filed as inhibitors; actives 3% (n = 360,000); AID 485364, 2010; further: nearly all actives have a fitted effect of over 60% in size
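First, TGR (20 nM dispensed) and NADPH were mixed with compound. Second, a 15 min room-temperature incubation followed. Third, further NADPH and then DTNB were added to start the reaction. Finally, TNB absorbance was monitored kinetically.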
Tb PYK inh = qHTS of Trypanosoma Brucei Inhibitors | pyruvate kinase (Trypanosoma brucei), Q57TT1 | actives 0.12% (n = 410,000) | Potency, µM (top dose mostly 76.8 µM), inactives show at the top dose activity, negative = inhibition, most hits filed as inhibitors | TbPYK enzyme, Kinase-Glo Plus ATP luminescence, 45 min; further: nearly all actives have a fitted effect of over 50% in size
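Luminescence from Kinase-Glo Plus, added after a 45-minute room-temperature reaction, served as the end-point read-out. The enzyme and substrate were preincubated with compound before ADP (130 uM final) initiated turnover. Concentration-effect curves came from normalized qHTS data.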
RE007 growth inh = qHTS Assay for Inhibitors of the HIV-1 protein Vpr | S. pombe RE007 Vpr strain, BacTiter-Glo ATP luminescence, 24 h | Potency, µM (top dose mostly 92.2 µM), inactives show top-dose activity change, negative = less growth, hits mostly inhibitors | actives 0.21% (n = 360,000) | AID 651644, 2012; active means well fitted falling curve with a large enough effect; inconclusive means small, poorly fitted or top-dose-only effect; inactive means no such curve, though single readings can be large or run the other way; further: nearly all actives have a fitted effect of over 50% in size
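Fission yeast RE007 carrying one integrated HIV-1 vpr copy, seeded at OD 0.01 in PMG+AL medium with 23 nL pinned compound. Grown 24 h at 30 degrees; viability read by BacTiter-Glo luminescence after 5 min.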
AMA1-RON2 inh = qHTS for Inhibitors of AMA1-RON; Towards Development of Antimalarial Drug Lead: Primary Screen; Plasmodium falciparum AMA1 (3D7) - RON2 peptide interaction; Potency, µM (series often up to 58.2 µM), inactives show at the top dose activity change, negative = inhibition, most hits filed as inhibitors; actives 0.2% (n = 360,000); AlphaScreen AMA1-biotinylated RON2 peptide binding;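 further: 0% = vehicle wells and -100% = peptide control; nearly all actives have a fitted effect of over 45% in size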
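AMA1 (3D7) with his tag at 25 nM final met compounds first, then biotinylated RON2 peptide at 25 nM; detection used donor plus acceptor beads, 10 µg/mL apiece, read by AlphaScreen after 30 min at room temperature.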
Numbers without * were called inactive; ? = inconclusive; nt = no result shown; [ ] = dose if it differs, or a comment. Unless noted, the call rests on the fitted dose curve; in most records, active means well fitted curve in the direction sought with a large enough effect; inconclusive means small, poorly fitted or top-dose-only effect, or another doubt; inactive means no such curve, though single readings can be large; an effect the other way counts as inactive or inconclusive. Unless noted, on the % scale 0 is the no-effect control and ±100 the full control effect; potency means the concentration at half of the fitted maximal effect.

SMILES | LmPK inh | Sm TGR block | Tb PYK inh | RE007 growth inh | AMA1-RON2 inh
O=S(=O)(c1ccc(Cl)c(NC(=S)Nc2cccc(O)c2)c1)N1CCOCC1 | -2% | 11µM* | 5% | 5% | 44%
CCOC(=O)c1ccc(N2C(=O)c3n[nH]c(-c4ccco4)c3C2c2ccccc2OC)cc1 (centres undefined) | nt | -3% | -2% | nt | nt
C#CCOCCOCCOCCNc1nc(N2CCOCC2)nc(N2CCN(C(=O)[C@H](CCC(=O)O)n3cc(C(N)[C@H](C)CC)nn3)CC2)n1 (some centres undefined) | -2% | 20µM* | -2% | 7% | 59%
C[n+]1cccc2cccc([O-])c21 | -3% | 50µM* | -4% | 4% | ?
Cc1cc(C)nc(SCC(=O)c2ccc(F)cc2)n1 | -6% | -21% | -4% | 3% | 1%
CC1(C)CC(=O)C(C(c2ccco2)C2C(=O)CC(C)(C)CC2=O)C(=O)C1 | 0% | ? | ? | 22% | 37%
CCOC(=O)c1ccc(N2C(=O)CC(N3CC=C(c4ccc(F)cc4)CC3)C2=O)cc1 (centres undefined) | 1% | 5.6µM* | 4% | ? | 21%
Cc1cccc(C(=O)N2CCNC(=O)C2CC(=O)Nc2ccc(F)cc2)c1 (centres undefined) | nt | 3% | -3% | nt | nt
O=[N+]([O-])c1ccc(-n2nnnc2-c2ccccc2)cc1 | -6% | -1% | -26% | -5% | 8%
Cc1ccc(CCN2CC(C(=O)NCc3ccco3)CC2=O)cc1 (centres undefined) | 3% | 45µM* | 0% | 2% | -3%
Cc1ccc(S(=O)(=O)Nn2c(O)c(C=C3N=c4ccccc4=N3)sc2=S)cc1 | 11% | 13µM* | 4% | 22% | 25%
O=C(Cn1nc2c(cc1=O)CCCC2)NCc1ccccc1Cl | nt | 3% | 3% | nt | nt
COc1ccc(-c2nc(CS(=O)CC(=O)NC3CCCCC3C)c(C)o2)cc1 (centres undefined) | -5% | ? | -8% | 8% | -11%
CC(=O)Nc1ccc(S(=O)(=O)N2CCC(n3c(C(F)(F)F)nc4cccnc43)CC2)cc1 | nt | 2% | 1% | nt | nt
Cc1cc(C(=O)CS(=O)(=O)c2ccc(Cl)cc2)cc(C)c1O | 0% | 4.5µM* | -9% | 1% | -7%
Cc1ccc(NC(=O)/C=C\C(=O)NCC(=O)O)cc1C | -1% | 1.8µM* | -11% | ? | 82%
CCN(CC)c1ccc(CC2C(=O)N(C)C(=O)N(C)C2=O)cc1 | -4% | 14µM* | -19% | -17% | -21%
COC(=O)C1=C(c2cccc(OCc3ccccc3)c2)C[C@@H]2CC[C@H]1N2C(=O)NCc1ccc(C(C)(C)C)cc1 | nt | -1% | -5% | 0% | -8%
O=C(NCc1ccoc1)c1ccc(NC(=O)c2ccccc2Cl)cc1 | 0% | 35µM* | -11% | 17% | -1%
COC(=O)c1ccc(NC(=S)Nc2ccc3ccccc3c2)cc1 | -5% | -32% | -10% | -18% | -10%
CCOc1cc(C2NC(=O)N(C)C(C)=C2C(=O)OC)cc(Br)c1O (centres undefined) | 2% | 50µM* | -6% | -10% | -9%
CCCc1cc(C(=O)NCc2cccnc2)no1 | -2% | 0% | 4% | 9% | -3%
COc1cc(OC)c(NC(=O)C(c2ccccc2)N2Cc3ccccc3C2=O)cc1Cl (centres undefined) | nt | 1% | 2% | nt | nt
O=C(CC1C(=O)CCCC1=O)c1ccccc1 | -4% | 40µM* | -9% | -13% | 7%
CCCSc1nc(O)c(C2OC(=O)c3c2ccc(OC)c3OC)c(=O)n1-c1ccccc1 (centres undefined) | -3% | 11µM* | -13% | 6% | -5%
SMILES | LmPK inh | Sm TGR block | Tb PYK inh | RE007 growth inh | AMA1-RON2 inh
COc1ccc(OC)c(C(=O)c2c(N)c(-c3nc(-c4ccc(C)c(C)c4)cs3)c3ccccn23)c1 | nt | 1% | 3% | nt | nt
Cc1ccc(C2NC(=O)NC3=C2CCc2ccccc23)cc1 (centres undefined) | -3% | 40µM* | 2% | -10% | 2%
CC(/C=N/NC(=O)CN1CCN(Cc2ccc(Cl)cc2)CC1)=C\c1ccco1 | 1% | 79µM* | -6% | 15% | 5%
CCOC(=O)c1c(C)c(-c2ccccc2)n(CC(=O)Nc2cc(OC)cc(OC)c2)c1C | nt | -31% | -5% | nt | nt
COc1ccc(N2CCN(C(=O)CCS(=O)(=O)c3ccc(OC)cc3)CC2)cc1 | 6% | -15% | 4% | -3% | -15%
C/C(=C\C(=O)Nc1ccccc1C(=O)O)c1ccc2ccccc2c1 | nt | nt | -3% | nt | nt
Cc1ccccc1CNCCCSc1nnnn1-c1ccccc1 | nt | 0% | 2% | nt | nt
CN(C)CCOC1=Cc2ccccc2Sc2ccc(Cl)cc21 | nt | nt | -4% | nt | nt
CCc1ccc(N(CC(=O)NC2CC2)S(=O)(=O)c2ccc(C)cc2)cc1 | -3% | 40µM* | 2% | -5% | 3%
CCN(CC)C(NC(=O)c1ccccc1)C(=O)c1ccccc1 (centres undefined) | 2% | 79µM* | -4% | 15% | 0%
Cc1cc(=O)n2nc(-c3ccccc3)sc2n1 | -27% | 0% | -1% | ? | -6%
COc1cccc(-c2nc(CS(=O)(=O)CC(=O)NC3CCCC3)c(C)o2)c1 | 2% | 45µM* | 3% | 4% | 11%
CCOC(=O)c1c(CSc2ccccc2)n(C)c2ccc(O)c(CN3CCN(C)CC3)c12 | -4% | 18µM* | -3% | -10% | -20%
CC(C)C1C(=O)Nc2ccc(S(=O)(=O)NCCc3ccc(Cl)cc3)cc21 (centres undefined) | nt | 13% | 5% | nt | nt
CCCOc1ccc(NC(=O)CC2C(=O)N(c3ccc(Cl)cc3)C(=O)N2CCc2ccncc2)cc1 (centres undefined) | nt | 5% | 1% | nt | nt
O=C1[C@@H]2[C@@H](CN3CN(c4ccccc4)N=C(c4ccccc4)[C@@]23c2ccccc2)C(=O)N1c1ccccc1 | nt | nt | -21% | 40µM* | 20%
